Among the data in PubChem BioAssay are z-score and composite z-score values, retold here.

Assay [1] in a line: optical density shifts of acrAB sulA E. coli – strain DRC41, OD650, 48 h, E. coli filamentation inducer project, primary screen (AID 1152).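 Also: E. coli MC1000 strain DRC41 lacking acrAB efflux pump and sulA.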 To be noted: higher = more signal, called active from +8 up or from −8 down.
Assay [2] in a line: probe aLefty1 binding on compound microarray – biochemical, small-molecule microarray, 635/667 nm fluorescence, primary screen (AID 1153).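 Also: score merges spot fluorescence with signal-to-noise ratio from the scanned slide images.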 To be noted: higher = more signal.
Assay [3] can be described thus: plasmodial surface anion channel blockers, osmotic lysis – cell-based, P. falciparum Indochina, OD700, 1 h, primary screen (AID 1154). To be noted: P. falciparum Indochina infected RBC osmotic lysis, higher = more signal, called active from +8 up or from −8 down.
A short description of assay [4]: plasmodial surface anion channel blockers, osmotic lysis – cell-based, P. falciparum Indochina, OD700, 2 h, primary screen (AID 1155).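 Also: lysis reports solute entry through the parasite surface anion channel PSAC.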 Particulars: P. falciparum Indochina infected erythrocytes, higher = more signal, called active from +8 up or from −8 down.
Assay [5] can be described thus: changes in parasitized red cell lysis, either direction – P. falciparum Indochina, OD700, 3 h, PSAC antagonist project, primary screen (AID 1156). Particulars: P. falciparum-infected erythrocytes, osmotic lysis, higher = more signal, called active from +8 up or from −8 down.
Assay [6] can be described thus: plasmodial surface anion channel blockers, osmotic lysis – cell-based, P. falciparum Indochina, OD700, 18 h, primary screen (AID 1157). Particulars: P. falciparum Indochina infected erythrocytes, osmotic lysis OD700, 18 h; higher = more signal, called active from +8 up or from −8 down.
Assay [7] can be described thus: S6 kinase pathway phospho-S6 level changes – cell-based, A549, cytoblot, luminescence, serum-stimulated, primary screen (AID 1158).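 Also: serum-stimulated A549 lung adenocarcinoma cells; signal is phosphorylated S6 detected by cytoblot immunostaining with HRP secondary.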 Particulars: 5 h, higher = more signal.
Assay [8] deals with NADPH oxidase 2 (Homo sapiens) (UniProt P04839). Briefly: compounds shifting NOX2 Amplex Red fluorescence – cell-based, HEK293-NOX2, PMA-stimulated, NOX inhibitor project, primary screen (AID 1159). Also: test concentration not given here. Particulars: 45 min, higher = more signal, called active from +8 up or from −8 down.
NADPH oxidase 2 (Homo sapiens), sequence (P04839 whole entry, looked up): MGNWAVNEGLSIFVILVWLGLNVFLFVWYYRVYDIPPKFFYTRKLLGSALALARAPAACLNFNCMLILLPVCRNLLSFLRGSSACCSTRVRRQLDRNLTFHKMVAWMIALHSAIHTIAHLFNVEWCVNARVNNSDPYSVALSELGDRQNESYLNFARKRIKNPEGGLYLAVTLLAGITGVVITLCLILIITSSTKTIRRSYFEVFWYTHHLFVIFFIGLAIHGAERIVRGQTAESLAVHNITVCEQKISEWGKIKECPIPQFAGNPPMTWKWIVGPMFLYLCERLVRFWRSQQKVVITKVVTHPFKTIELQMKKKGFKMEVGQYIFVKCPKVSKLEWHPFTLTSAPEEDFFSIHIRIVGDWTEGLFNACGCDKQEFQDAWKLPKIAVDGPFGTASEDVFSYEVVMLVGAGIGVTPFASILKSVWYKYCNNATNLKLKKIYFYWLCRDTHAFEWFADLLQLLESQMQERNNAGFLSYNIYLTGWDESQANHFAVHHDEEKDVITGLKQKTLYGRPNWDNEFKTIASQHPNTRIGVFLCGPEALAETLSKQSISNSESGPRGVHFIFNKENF
The target in assay [9] is NADPH oxidase 4 (Homo sapiens) (UniProt Q9NPH5). Briefly: compounds shifting NOX4 Amplex Red fluorescence – cell-based, HEK293-NOX4, tetracycline-induced, NOX inhibitor project, primary screen (AID 1160). To be noted: HEK293-NOX4, Amplex Red H2O2 fluorescence, 45 min; higher = more signal, called active from +8 up or from −8 down.
NADPH oxidase 4 (Homo sapiens), sequence (Q9NPH5 whole entry, looked up): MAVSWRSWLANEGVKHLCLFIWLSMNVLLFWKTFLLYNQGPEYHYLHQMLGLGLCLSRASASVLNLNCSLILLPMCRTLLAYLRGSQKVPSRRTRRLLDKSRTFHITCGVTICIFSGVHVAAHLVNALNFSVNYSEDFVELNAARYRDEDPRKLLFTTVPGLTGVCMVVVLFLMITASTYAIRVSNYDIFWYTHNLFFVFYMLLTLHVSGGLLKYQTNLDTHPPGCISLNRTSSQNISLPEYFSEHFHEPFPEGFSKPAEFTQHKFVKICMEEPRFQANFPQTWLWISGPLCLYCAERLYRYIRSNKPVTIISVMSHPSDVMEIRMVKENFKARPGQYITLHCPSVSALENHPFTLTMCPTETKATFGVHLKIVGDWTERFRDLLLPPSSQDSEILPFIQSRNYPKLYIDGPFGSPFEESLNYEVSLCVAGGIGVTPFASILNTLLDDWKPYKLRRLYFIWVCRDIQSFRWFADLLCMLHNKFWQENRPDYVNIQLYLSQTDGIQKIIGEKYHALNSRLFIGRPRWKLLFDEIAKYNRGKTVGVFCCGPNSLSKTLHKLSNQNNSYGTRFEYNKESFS
Assay [10] has as its target NADPH oxidase 5 (Homo sapiens) (UniProt Q96PH1). Nature of the assay: compounds shifting NOX5 Amplex Red fluorescence – cell-based, HEK293-NOX5, NOX inhibitor project, primary screen (AID 1161). To be noted: HEK293-NOX5, ionomycin, 45 min, higher = more signal.

SMILES strings stand for the structures. The source made the active and inactive calls.

NADPH oxidase 5 (Homo sapiens), sequence (Q96PH1 whole entry, looked up): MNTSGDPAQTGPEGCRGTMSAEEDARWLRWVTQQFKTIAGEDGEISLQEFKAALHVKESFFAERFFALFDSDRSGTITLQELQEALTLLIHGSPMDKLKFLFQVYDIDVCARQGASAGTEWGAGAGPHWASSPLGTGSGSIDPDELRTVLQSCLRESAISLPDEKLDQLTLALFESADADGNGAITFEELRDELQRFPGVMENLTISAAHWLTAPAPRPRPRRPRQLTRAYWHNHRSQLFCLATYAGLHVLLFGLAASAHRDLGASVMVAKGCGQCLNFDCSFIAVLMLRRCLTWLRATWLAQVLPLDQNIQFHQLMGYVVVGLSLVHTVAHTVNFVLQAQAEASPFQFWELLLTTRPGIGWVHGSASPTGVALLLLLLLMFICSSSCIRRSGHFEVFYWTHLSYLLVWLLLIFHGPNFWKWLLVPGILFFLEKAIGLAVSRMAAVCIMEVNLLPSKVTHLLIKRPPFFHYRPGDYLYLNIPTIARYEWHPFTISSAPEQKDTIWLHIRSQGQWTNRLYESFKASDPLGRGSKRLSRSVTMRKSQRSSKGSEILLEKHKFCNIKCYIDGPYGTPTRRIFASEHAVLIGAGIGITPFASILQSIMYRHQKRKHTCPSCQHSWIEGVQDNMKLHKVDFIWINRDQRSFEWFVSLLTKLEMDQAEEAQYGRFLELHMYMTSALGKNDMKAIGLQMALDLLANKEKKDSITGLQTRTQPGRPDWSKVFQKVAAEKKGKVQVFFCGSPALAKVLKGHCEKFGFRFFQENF

Regarding `NC(=O)NCC#Cc1ccc2c(c1)[C@]1(C(=O)N2)[C@H](C(=O)N2CCCCCCC2)[C@H]2C(=O)O[C@H](c3ccccc3)[C@H](c3ccccc3)N2[C@@H]1c1ccc(OCCO)cc1`, the z-score in [1] was -0.518 (inactive); in assay [3] it was 2.66 (inactive); in assay [4] it was 0.66 (inactive); in [5], 0.391 (inactive); in assay [6], 0.286 (inactive); in [7], -0.378. The z-score in assay [8] is 1.35 (inactive); in assay [9] it was -1.11 (inactive); in [10], -0.67. In assay [2], this compound had a composite z-score of 1.4.
Take `CC(C)C(O)C1C=CC2C(=O)N(c3ccccc3)C(=O)C2N1Nc1ccc(C#N)cc1` (stereo not given): the z-score in assay [1] was -0.411 (inactive); in assay [3] it was 12 (active); in assay [4], 1.1 (inactive); in [5] it was 2.03 (inactive); in [6], 0.875 (inactive); in assay [7], -1.09. The figures for the z-score in assay [8], in assay [9] and in [10] were -1.81 (inactive), -4.46 (inactive) and -2.83, respectively. In addition, the composite z-score in assay [2] is 0.797.
With `Cc1ccc(S[C@]2(C(=O)O)CC(=O)N(C3Cc4ccccc4C3)[C@@H]2c2ccc(CO)cc2I)cc1`, the z-score in assay [1] is -0.453 (inactive); in [3], 6.6 (inactive); in assay [4] it was 1.1 (inactive); in assay [5], 0.356 (inactive); in [6], 0.474 (inactive); in assay [7], -0.148. For the same compound, the z-score was 1.84 (inactive) in assay [8], -2.99 (inactive) in assay [9] and -1.78 in assay [10]. In addition, the composite z-score in assay [2] is -0.0559.
Consider `O=C(OCCF)C1=CCC(c2cccc(Cl)c2)O1` (stereo not given), for which the z-score in [1] is 0.562 (inactive); in assay [3], 16.4 (active); in assay [4], 0.0666 (inactive); in assay [5] it was -0.628 (inactive); in assay [6] it was -1.21 (inactive); in assay [7], 0.543. The z-score in assay [8] is -0.0482 (inactive); in [9] it was 0.842 (inactive); in assay [10] it was 0.382. For the same compound, the composite z-score in assay [2] was -0.378.
As for `NC(=O)NCC#Cc1ccc2c(c1)[C@]1(C(=O)N2)[C@H](C(=O)NC[C@H](O)c2ccccc2)[C@H]2C(=O)O[C@H](c3ccccc3)[C@H](c3ccccc3)N2[C@@H]1c1ccc(O)cc1`, the z-score in assay [1] is -0.765 (inactive); in assay [3], 0.397 (inactive); in assay [4] it was -0.0004 (inactive); in assay [5] it was 2.63 (inactive); in [6], -0.048 (inactive); in assay [7] it was -0.0546. Further, the z-score is 1.3 (inactive) in [8], 0.02 (inactive) in [9] and 0.404 in assay [10]. Also, the composite z-score in [2] is -0.149.
As to `C=C(CCCC)/C(=C/C[C@H](OC(C)=O)c1ccc(CO)o1)c1cnc2ccccc2c1`, the z-score in assay [1] was -0.134 (inactive); in [3] it was 5.4 (inactive); in assay [4], 0.452 (inactive); in assay [5] it was 0.435 (inactive); in assay [6] it was 0.136 (inactive); in assay [7], 0.307. Also, the z-score in assay [8] was -0.719 (inactive); in assay [9], -0.447 (inactive); in assay [10], -0.582. The composite z-score in [2] is 0.0557.
`C=C[C@@H](COC(C)=O)N(Cc1ccc([N+](=O)[O-])cc1)S(=O)(=O)c1ccc(Br)cc1`: the z-score in [1] was 2 (inactive); in assay [3], 7.66 (inactive); in assay [4], 0.824 (inactive); in assay [5] it was 2.31 (inactive); in assay [6], 0.79 (inactive); in assay [7] it was 0.354. Further, the values for the z-score in [8], in [9] and in assay [10] were 0.495 (inactive), 0.851 (inactive) and -0.559, respectively. In addition, the composite z-score in assay [2] stood at 0.0012.
Regarding `COc1ccc(CCNC(=O)[C@@H]2c3ccccc3C(=O)N(Cc3ccc(OC(F)(F)F)cc3)[C@H]2c2ccc(CO)cc2)cc1`, the z-score in [1] was -0.989 (inactive); in assay [3], 4.16 (inactive); in assay [4] it was 0.385 (inactive); in assay [5], 2 (inactive); in [6], 0.623 (inactive); in assay [7] it was -0.404. Besides, the values for the z-score in assay [8], in assay [9] and in [10] were -1.69 (inactive), -0.245 (inactive) and -3.56, respectively. Moreover, the composite z-score in assay [2] was -0.291.
`O=C1O[C@H](c2ccccc2)[C@H](c2ccccc2)N2[C@H]1[C@@H](C(=O)O)[C@]1(C(=O)Nc3ccc(C#CC4=CCCCC4)cc31)[C@H]2c1ccc(OCCO)cc1`: the z-score in [1] was -0.915 (inactive); in assay [3], 0.381 (inactive); in assay [4], -0.97 (inactive); in [5], -9.89 (active); in assay [6], -0.969 (inactive); in assay [7] it was 0.333. Further, the z-score in assay [8] was 1.19 (inactive); in assay [9] it was -0.768 (inactive); in assay [10] it was 1.37. This compound also showed a composite z-score in [2] of 0.167.
On to `COC(=O)c1ccc(C23CC2(C(NP(=O)(c2ccccc2)c2ccccc2)c2ccccc2)C3)cc1` (stereo not given), for which the z-score in assay [1] is -0.402 (inactive); in assay [3], 7.74 (inactive); in assay [4], 0.191 (inactive); in assay [5], -0.279 (inactive); in assay [6] it was -1.02 (inactive); in assay [7], 1.36. For the same compound, the z-score in assay [8] is -0.489 (inactive); in assay [9] it was -0.652 (inactive); in assay [10] it was -4.37. The composite z-score in assay [2] is 1.08.
In the case of `CCCNC(=O)[C@@]1(c2ccc([N+](=O)[O-])cc2)CC(=O)N(CC23CC4CC(CC(C4)C2)C3)[C@@H]1c1ccc(CO)cc1`, the z-score in assay [1] was -0.0948 (inactive); in assay [3] it was 5.64 (inactive); in assay [4], 0.903 (inactive); in assay [5] it was 2.2 (inactive); in assay [6], 0.625 (inactive); in assay [7] it was -0.154. Besides, the figures for the z-score in assay [8], in assay [9] and in assay [10] were 0.328 (inactive), -1.85 (inactive) and -0.569, respectively. The composite z-score in assay [2] was -0.409.
